{
  "source": "PubChem BioAssay AID651791",
  "about": "(National Center for Advancing Translational Sciences (NCATS), 2012)",
  "note": "Results filed as inconclusive are left out. Active and inactive are the calls of the source. Calls come from the whole dose curve; as a rule, active = well fitted inhibition curve with a large enough effect; inconclusive = small, poorly fitted or top-dose-only effect; inactive = no such curve, though single readings can be large or run the other way. Potency is the fitted concentration of half-maximal effect.",
  "data": [
    {"assay": "InCell qHTS Assay for Inhibitors of the mTORC1 Signaling Pathway in MEF (Tsc2-/-, p53-/-) Cells: Hit Validation; note: nearly all actives have a fitted effect of over 75% in size", "conditions": "phospho-rpS6 immunofluorescence, 24 h; activity change, negative = inhibition: at 38.3 µM (top of the series)", "excerpt": "The mammalian target of rapamycin (mTOR) is an intracellular serine/threonine kinase Aberrant regulation of mTOR signaling plays a causative role in a number of human diseases, including cancer, benign tumors such as lymphangioleiomyomatosis (LAM) and Tuberous Sclerosis Complex (TSC), and metabolic diseases such as diabetes and obesity. This project aims to identify inhibitors of ribosomal protein S6 (rpS6) phosphorylation. The phosphorylation of rpS6 is a key event downstream of mTOR activation. The assay uses a phospho-specific antibody of phospho-rpS6 to detect inhibitors of mTOR activation. Mutations in the Tsc1 and Tsc2 genes are the underlying genetic lesions responsible for TSC, causing constitutive activation of the mTORC1 pathway and leading to profound effects on cell metabolism. Aberrant metabolism in cancer has recently received significant attention as a target to develop therapeutic agents in the treatment of cancer.1 As Tsc2-/- cells have lost the ability to respond to energy and growth factor deprivation, these cells are unable to properly down regulate cellular biosynthetic processes in response to metabolic stress, and are thus extremely sensitive to glucose deprivation-induced death.2 A central goal of this project is to explore the unique cell survival and metabolic properties of cells with Tsc1 or Tsc2 by screening for compounds that selectively target the Tsc2-/- MEFs by screening both Tsc2-/- and WT MEF cell lines. We hope to better understand these aspects of TSC physiology in order to exploit them for therapeutic benefit. NIH Molecular Libraries Probe Production Centers Network [MLPCN] NIH Chemical Genomics Center [NCGC] MLPCN Grant: NS059428 Assay Submitter (PI): Blenis, John; Harvard University\nFor quantitative high throughput analysis of mTORC1 signaling, we developed a cell-based assay for immuno-fluorescence based detection of rpS6 phosphorylation on the Acumen Explorer that will be used a platform for the primary small molecule screen. Mouse embryonic fibroblasts (MEFs) are cultured in 1536-well plates using DMEM + 10% FBS. Twenty-four hrs after plating, test compounds (solubilized in DMSO) are delivered and incubated with the cells for 24 hrs at 37 degree Celsius. Following the incubation, media with compound is aspirated and the cells are fixed in 4% paraformaldehyde (PFA) containing PBS + 0.2% TX-100. Next, PFA is aspirated, cells are washed two times with PBS plus 0.2% TX-100 and the cells are blocked for 1 hr at room temperature (blocking buffer: LiCOR Blocking Buffer plus 0.2% TX-100). This is followed by aspiration and staining with Alexa-488 conjugated-phospho-rpS6 Ser235/236 antibody for 2 hours at room temperature (Cell Signaling Technology # 4803, 1:50 dilution in blocking buffer). Cells are washed two times with PBS plus 0.2% TX-100, and stained with 10 uM propidium iodide (PI) for 20-25 minutes for cell number measurement (1:500 dilution of Hoescht staining is also added for IN Cell imaging). The plates are scanned on the Acumen Explorer laser scanning instrument (TTP Labtech) using the 488nm laser for simultaneous excitation of the Alexa-488 and PI. The fluorescence emission from the Alexa-488 conjugated rpS6 phospho-235/236 antibody staining is selected using a […] band pass filter. Fluorescence emission from the PI stain is selected using a 575-640 nm band pass filter. The normalized phospho-S6 staining is calculated as the ratio of the integrated Alexa 488 intensity divided by the integrated PI intensity for the single concentration rapamycin control (7.5 nM) and DMSO columns. […] Inhibition of the pathway is defined based on the normalized phospho-S6 intensity in rapamycin treated cells. […]", "units": {"activity change, negative = inhibition": "%"}, "values": [
      {"molecule": "Cc1ccccc1OCc1ccc(-c2nc(C#N)c(NCCCN(C)C)o2)o1", "activity change, negative = inhibition": -100},
      {"molecule": "COc1ccc(NC(=O)c2c(NC(=O)COc3ccccc3)sc3c2CCC(C)C3)cc1", "note": "(stereo not given)", "activity change, negative = inhibition": -100},
      {"molecule": "COc1cccc(C(=O)CC2(O)C(=O)N(Cc3ccccc3)c3ccccc32)c1", "note": "(stereo not given)", "activity change, negative = inhibition": -100},
      {"molecule": "Cc1ccc(NC(=O)CCS(=O)(=O)c2ccc3nc(C)sc3c2)cc1", "activity change, negative = inhibition": -100},
      {"molecule": "CC1=Nc2cc(C(=O)NC(C)C)ccc2Sc2ccc(C)cc21", "activity change, negative = inhibition": -100},
      {"molecule": "COc1cc(C(=O)CC2(O)C(=O)N(Cc3ccccc3Cl)c3ccccc32)cc(OC)c1OC", "note": "(stereo not given)", "activity change, negative = inhibition": -3.93},
      {"molecule": "CCOC(=O)c1sc2ccccc2c1S(=O)(=O)Nc1ccc(CC)cc1", "activity change, negative = inhibition": -100},
      {"molecule": "CCCSc1ncc(Cl)c(C(=O)Nc2ccc(S(=O)(=O)N3CCCCC3C)cc2)n1", "note": "(stereo not given)", "activity change, negative = inhibition": -100},
      {"molecule": "CCC1CN(C(=O)NCc2ccc(F)cc2)c2cc(C)ccc2O1", "note": "(stereo not given)", "activity change, negative = inhibition": -100},
      {"molecule": "CN1CCN(C2(CNC(=O)COc3ccc(C(C)(C)C)cc3)CCCCC2)CC1", "activity change, negative = inhibition": -100},
      {"molecule": "CCCN1C(=O)C(O)(CC(=O)c2ccc(CC)cc2)c2ccccc21", "note": "(stereo not given)", "activity change, negative = inhibition": -100},
      {"molecule": "Cc1ccc(C(=O)c2cn(CC(=O)NCc3ccccc3Cl)c3nc(C)ccc3c2=O)cc1", "activity change, negative = inhibition": -100},
      {"molecule": "CCCCN1C(=O)C(O)(CC(=O)c2ccc(CC)cc2)c2cc(Br)ccc21", "note": "(stereo not given)", "activity change, negative = inhibition": -23.7},
      {"molecule": "Cc1ccc(S(=O)(=O)Nc2ccc3c(c2)c(C(=O)OC(C)C)c(C)n3S(=O)(=O)c2ccc(C)cc2)cc1", "activity change, negative = inhibition": -100},
      {"molecule": "O=C(NC1CCCCC1)/C(=C/c1ccc(Cl)cc1)NC(=O)c1ccccc1", "activity change, negative = inhibition": -22.5},
      {"molecule": "COc1ccc(OCC(=O)NCc2ccc3c(c2)CCN3C(=O)c2ccccc2)cc1", "activity change, negative = inhibition": -100},
      {"molecule": "Cc1ccc(CN(Cc2cccn2-c2nnc(N3CCCC3=O)s2)C(=O)Nc2ccccc2C(F)(F)F)cc1", "activity change, negative = inhibition": -100},
      {"molecule": "CCOc1c(Br)cc(C2CC(=O)Nc3cc4c(cc32)OCO4)cc1OC", "note": "(stereo not given)", "activity change, negative = inhibition": -100},
      {"molecule": "Cc1ccccc1CN1C(=O)C(O)(CC(=O)c2ccccc2)c2cc(Cl)ccc21", "note": "(stereo not given)", "activity change, negative = inhibition": -2.04},
      {"molecule": "CCOc1ccc(CC(=O)NC2CC(=O)N(c3ccc4c(c3)OCCO4)C2)cc1", "note": "(stereo not given)", "activity change, negative = inhibition": -100},
      {"molecule": "CCOc1ccc(Nc2nc(N)c(C(=O)c3ccccc3Cl)s2)cc1", "activity change, negative = inhibition": -100},
      {"molecule": "Cn1nnnc1SCCCNCc1ccccc1OCc1ccc(Cl)cc1", "activity change, negative = inhibition": -12.8},
      {"molecule": "CC(C)OCc1cc(CN2CCN(c3cccc(C(F)(F)F)c3)CC2)c(O)c2ncccc12", "activity change, negative = inhibition": -100},
      {"molecule": "COc1ccc(C2CC(=O)c3c([nH]c(C(=O)OC4CCCCCC4)c3C)C2)cc1OC", "note": "(stereo not given)", "activity change, negative = inhibition": -100},
      {"molecule": "COc1ccc(N2CC(c3nc(-c4cc(OC)c(OC)c(OC)c4)no3)CC2=O)cc1Cl", "note": "(stereo not given)", "activity change, negative = inhibition": -100},
      {"molecule": "Cc1ccc(NC(=O)CSc2nc(=O)cc(N)n2CCc2ccccc2)cc1", "activity change, negative = inhibition": -100},
      {"molecule": "CN(c1ccccc1)S(=O)(=O)c1ccc(NC(=O)c2nc(S(C)(=O)=O)ncc2Cl)cc1", "Potency": "2.07 µM (active)"},
      {"molecule": "Cc1ccc(C(=O)CC2(O)C(=O)N(Cc3ccccc3)c3ccccc32)c(C)c1", "note": "(stereo not given)", "activity change, negative = inhibition": -100},
      {"molecule": "COc1ccc(NC(=O)c2ccco2)cc1NC(=O)COc1ccccc1Cl", "activity change, negative = inhibition": -100},
      {"molecule": "CC(C)CCNc1nc(Nc2ccccc2)c2cnn(C)c2n1", "activity change, negative = inhibition": -100},
      {"molecule": "CCCN(c1ccccc1CC)S(=O)(=O)c1ccc2c(c1)CC(C)N2C(=O)C1CC1", "note": "(stereo not given)", "activity change, negative = inhibition": -100},
      {"molecule": "O=C(/C=C/c1ccco1)Nc1ccc(Cl)c(-c2nc3cc(Cl)ccc3o2)c1", "activity change, negative = inhibition": -100},
      {"molecule": "Brc1ccc(Nc2c3c(nc4nncn24)CCC3)cc1", "activity change, negative = inhibition": -100},
      {"molecule": "CCOC(=O)c1ccc(-c2ccc(/C=C(\\C#N)c3nc4ccc(C)cc4[nH]3)o2)cc1", "activity change, negative = inhibition": -100},
      {"molecule": "CCOCc1cc(CN2CCN(c3ccccc3OC)CC2)c(O)c2ncccc12", "Potency": "2.07 µM (active)"},
      {"molecule": "CCOc1ccc(NC(=O)CN2C(=O)C(c3ccc(Cl)cc3)=NC2(C)C)cc1", "activity change, negative = inhibition": -100},
      {"molecule": "Cc1nn(CC(=O)NCc2ccccc2Cl)c(=O)c2cccn12", "activity change, negative = inhibition": -100},
      {"molecule": "Cc1cccc(Oc2coc3cc(OCC(=O)NC4CCCCC4)ccc3c2=O)c1", "activity change, negative = inhibition": -100},
      {"molecule": "CCCOc1cccc(C2c3c(-c4ccccc4O)n[nH]c3C(=O)N2Cc2ccco2)c1", "note": "(stereo not given)", "activity change, negative = inhibition": -100},
      {"molecule": "CCOC(=O)c1cnc2ccc(OC)cc2c1NCCc1ccccc1", "activity change, negative = inhibition": -100}
    ]}
  ]
}
